According to PubChem BioAssay AID1159580 (chemical genetic matrix, 2015):
About 2,000 (36%) of roughly 5,500 compounds were called active. Another 18% or so got no clear call; they are omitted. Cut-off read from the data, not from the text of the source: active = normalized growth mostly below about 0.91 (no sharp cut-off); inconclusive = no clear call, values can overlap the other calls; inactive = mostly above about 0.92. The list shows a part of the results.

Assay: chemical genetic growth profiling, strain panel (AID 1159580);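 note: tested at 20 µM; growth read once vehicle control cultures reached saturation at 30 °C; 1 = growth at the plate median or of vehicle wells; lower values mean less growth of the strain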
Conditions: growth OD

Measured: normalized growth

ClC(Cl)=C(c1ccc(Cl)cc1)c1ccc(Cl)cc1
active: S. cerevisiae deletion strains, locus YKL068W, active compounds read low 0.94 | S. cerevisiae deletion strains, locus YLR039C, strain RIC1, active compounds read low 0.637 | S. cerevisiae deletion strains, locus YNL307C, strain MCK1, active compounds read low 0.841
inactive: S. cerevisiae deletion strains, locus YJR075W, strain HOC1, active compounds read low 0.947 | S. cerevisiae deletion strains, locus YKL009W, strain mrt4, active compounds read low 0.995 | S. cerevisiae deletion strains, locus YKL085W, strain MDH1 (second series), active compounds read low 0.931 | S. cerevisiae deletion strains, locus YKL085W, strain MDH1, active compounds read low 0.931 | S. cerevisiae deletion strains, locus YKL160W, strain elf1, active compounds read low 0.998 | S. cerevisiae deletion strains, locus YKL190W, strain CNB1, active compounds read low 0.966 | S. cerevisiae deletion strains, locus YKR001C, strain vps1, active compounds read low 0.949 | S. cerevisiae deletion strains, locus YKR026C, strain gcn3, active compounds read low 1 | S. cerevisiae deletion strains, locus YKR091W, strain srl3, active compounds read low 0.985 | S. cerevisiae deletion strains, locus YLL001W, strain dnm1, active compounds read low 0.996 | S. cerevisiae deletion strains, locus YLL026W, active compounds read low 0.993 | S. cerevisiae deletion strains, locus YLL041C, strain sdh2, active compounds read low 0.991 | S. cerevisiae deletion strains, locus YLR027C, strain aat2, active compounds read low 1.01 | S. cerevisiae deletion strains, locus YLR058C, strain SHM2, active compounds read low 0.962 | S. cerevisiae deletion strains, locus YLR102C, strain apc9, active compounds read low 0.954 | S. cerevisiae deletion strains, locus YLR113W, strain HOG1, active compounds read low 0.979 | S. cerevisiae deletion strains, locus YLR221C, strain rsa3, active compounds read low 0.994 | S. cerevisiae deletion strains, locus YLR258W, strain gsy2, active compounds read low 0.985 | S. cerevisiae deletion strains, locus YLR262C, strain YPT6 (second series), active compounds read low 1.04 | S. cerevisiae deletion strains, locus YLR262C, strain YPT6, active compounds read low 0.652 | S. cerevisiae deletion strains, locus YLR268W, strain sec22, active compounds read low 0.969 | S. cerevisiae deletion strains, locus YLR320W, strain mms22, active compounds read low 0.967 | S. cerevisiae deletion strains, locus YLR330W, strain CHS5, active compounds read low 0.962 | S. cerevisiae deletion strains, locus YLR342W, strain FKS1 (second series), active compounds read low 0.879 | S. cerevisiae deletion strains, locus YLR342W, strain FKS1, active compounds read low 0.983 | S. cerevisiae deletion strains, locus YLR357W, strain rsc2, active compounds read low 1 | S. cerevisiae deletion strains, locus YLR370C, strain arc18, active compounds read low 0.996 | S. cerevisiae deletion strains, locus YLR371W, strain rom2, active compounds read low 0.953 | S. cerevisiae deletion strains, locus YLR384C, strain iki3, active compounds read low 0.987 | S. cerevisiae deletion strains, locus YLR418C, strain cdc73, active compounds read low 0.905 | S. cerevisiae deletion strains, locus YML016C, strain PPZ1, active compounds read low 0.946 | S. cerevisiae deletion strains, locus YML032C, strain rad52, active compounds read low 0.949 | S. cerevisiae deletion strains, locus YML120C, strain ndi1, active compounds read low 0.988 | S. cerevisiae deletion strains, locus YML124C, strain tub3, active compounds read low 0.942 | S. cerevisiae deletion strains, locus YMR058W, strain fet3, active compounds read low 0.996 | S. cerevisiae deletion strains, locus YMR078C, strain ctf18, active compounds read low 0.925 | S. cerevisiae deletion strains, locus YMR125W, strain sto1, active compounds read low 0.988 | S. cerevisiae deletion strains, locus YMR129W, active compounds read low 0.997 | S. cerevisiae deletion strains, locus YMR205C, strain PFK2, active compounds read low 0.959 | S. cerevisiae deletion strains, locus YMR223W, strain ubp8, active compounds read low 0.964 | S. cerevisiae deletion strains, locus YMR231W, strain pep5, active compounds read low 0.999 | S. cerevisiae deletion strains, locus YMR263W, strain SAP30, active compounds read low 0.96 | S. cerevisiae deletion strains, locus YMR307W, strain GAS1, active compounds read low 0.978 | S. cerevisiae deletion strains, locus YNL067W, strain RPL9B, active compounds read low 0.974 | S. cerevisiae deletion strains, locus YNL071W, strain lat1, active compounds read low 1 | S. cerevisiae deletion strains, locus YNL128W, strain TEP1, active compounds read low 0.973 | S. cerevisiae deletion strains, locus YNL153C, strain GIM3, active compounds read low 0.98 | S. cerevisiae deletion strains, locus YNL183C, strain NPR1, active compounds read low 0.986 | S. cerevisiae deletion strains, locus YNL209W, strain ssb2, active compounds read low 0.994 | S. cerevisiae deletion strains, locus YNL233W, strain BNI4, active compounds read low 0.981 | S. cerevisiae deletion strains, locus YNL248C, strain rpa49, active compounds read low 0.993 | S. cerevisiae deletion strains, locus YNL250W, strain rad50, active compounds read low 0.917 | S. cerevisiae deletion strains, locus YNL271C, strain bni1, active compounds read low 0.957 | S. cerevisiae deletion strains, locus YNL298W, strain CLA4, active compounds read low 0.953 | S. cerevisiae deletion strains, locus YNL322C, strain KRE1 (second series), active compounds read low 0.989 | S. cerevisiae deletion strains, locus YNL322C, strain KRE1, active compounds read low 0.963 | S. cerevisiae deletion strains, locus YNR049C, strain mso1, active compounds read low 0.994 | S. cerevisiae deletion strains, locus YNR052C, strain pop2, active compounds read low 0.954 | S. cerevisiae deletion strains, locus YOL006C, strain TOP1, active compounds read low 1.01 | S. cerevisiae deletion strains, locus YOL012C, strain htz1 0.487 | S. cerevisiae deletion strains, locus YOL147C, strain pex11, active compounds read low 0.946 | S. cerevisiae deletion strains, locus YOR001W, strain rrp6, active compounds read low 0.989 | S. cerevisiae deletion strains, locus YOR061W, strain CKA2, active compounds read low 0.957 | S. cerevisiae deletion strains, locus YOR069W, strain VPS5, active compounds read low 0.955 | S. cerevisiae deletion strains, locus YOR070C, strain gyp1, active compounds read low 1 | S. cerevisiae deletion strains, locus YOR080W, strain dia2, active compounds read low 0.988 | S. cerevisiae deletion strains, locus YOR083W, strain WHI5, active compounds read low 0.994 | S. cerevisiae deletion strains, locus YOR106W, strain vam3, active compounds read low 1 | S. cerevisiae deletion strains, locus YOR136W, strain idh2, active compounds read low 0.96 | S. cerevisiae deletion strains, locus YOR144C, strain elg1, active compounds read low 0.952 | S. cerevisiae deletion strains, locus YOR184W, strain ser1, active compounds read low 0.954 | S. cerevisiae deletion strains, locus YOR231W, strain MKK1, active compounds read low 1.04 | S. cerevisiae deletion strains, locus YOR265W, strain rbl2, active compounds read low 0.992 | S. cerevisiae deletion strains, locus YOR270C, strain vph1, active compounds read low 0.978 | S. cerevisiae deletion strains, locus YOR290C, strain snf2, active compounds read low 0.99 | S. cerevisiae deletion strains, locus YOR316C, strain cot1, active compounds read low 0.945 | S. cerevisiae deletion strains, locus YPL051W, strain arl3, active compounds read low 0.989 | S. cerevisiae deletion strains, locus YPL055C, strain LGE1, active compounds read low 0.983 | S. cerevisiae deletion strains, locus YPL078C, strain atp4, active compounds read low 0.991 | S. cerevisiae deletion strains, locus YPL106C, strain sse1, active compounds read low 0.991 | S. cerevisiae deletion strains, locus YPL240C, strain hsp82, active compounds read low 0.989 | S. cerevisiae deletion strains, locus YPL241C, strain CIN2, active compounds read low 0.973 | S. cerevisiae deletion strains, locus YPL256C, strain CLN2, active compounds read low 1.05 | S. cerevisiae deletion strains, locus YPR119W, strain clb2, active compounds read low 0.932 | S. cerevisiae deletion strains, locus YPR141C, strain kar3, active compounds read low 0.93 | S. cerevisiae deletion strains, locus YPR163C, strain tif3, active compounds read low 0.952 | S. cerevisiae deletion strains, locus YPR167C, strain met16, active compounds read low 0.942 | S. cerevisiae deletion strains, strain wtn01, active compounds read low 0.936 | S. cerevisiae strains, strain wild type, active compounds read low 0.958
